An excerpt weighted towards active compounds, which were near 21% of everything screened.
TDP1 cell noCPT – qHTS for Inhibitors of human tyrosyl-DNA phosphodiesterase 1 (TDP1): qHTS in cells in absence of CPT; DT40 Tdp1-/- hTDP1 cells, no CPT, ATP luminescence, 48 h; Potency, µM (top dose mostly 46.2 µM), for the others: at the top dose activity change, negative = growth inhibition, usual class: inhibitors; 420,000 tested, 15% active; AID 686978, 2013; further: potency means the concentration at half of the fitted maximal effect; nearly all actives have a fitted effect of over 55% in size
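Compound effects on proliferation are scored in DT40 Tdp1-/-;hTDP1 cells in the absence of CPT. ATP levels (CellTiter-Glo luminescence) are recorded after a ≥48 hr, 37 °C incubation.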
DT40 TDP1 CPT – DT40-hTDP1 cell growth loss with CPT | chicken DT40 Tdp1-/-;hTDP1 cells + 20 nM CPT, ATP luminescence, 48 h | Potency, µM (series often up to 46.2 µM), without a hit: at the highest dose activity change, negative = growth inhibition, most hits filed as inhibitors | 420,000 tested, 12% active; further: potency means the concentration at half of the fitted maximal effect; nearly all actives have a fitted effect of over 55% in size
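Chicken DT40 Tdp1-/- cells complemented with human TDP1, 400 cells/well, exposed to compounds plus 20 nM camptothecin for at least 48 h at 37 C; viability read as ATP content by CellTiter-Glo luminescence.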
RORgamma inh – inhibitors of mouse ROR gamma transcriptional activity; Drosophila S2 Gal4-RORgamma UAS-luciferase reporter, 20 h; Potency, µM (series often up to 53.6 µM), inactives show top-dose activity change, negative = inhibition, actives largely listed as inhibitors; 310,000 tested, 5.4% active; further: potency means the concentration at half of the fitted maximal effect; nearly all actives have a fitted effect of over 60% in size
Target sequence (P51450 whole entry, looked up, the tested form may be a part): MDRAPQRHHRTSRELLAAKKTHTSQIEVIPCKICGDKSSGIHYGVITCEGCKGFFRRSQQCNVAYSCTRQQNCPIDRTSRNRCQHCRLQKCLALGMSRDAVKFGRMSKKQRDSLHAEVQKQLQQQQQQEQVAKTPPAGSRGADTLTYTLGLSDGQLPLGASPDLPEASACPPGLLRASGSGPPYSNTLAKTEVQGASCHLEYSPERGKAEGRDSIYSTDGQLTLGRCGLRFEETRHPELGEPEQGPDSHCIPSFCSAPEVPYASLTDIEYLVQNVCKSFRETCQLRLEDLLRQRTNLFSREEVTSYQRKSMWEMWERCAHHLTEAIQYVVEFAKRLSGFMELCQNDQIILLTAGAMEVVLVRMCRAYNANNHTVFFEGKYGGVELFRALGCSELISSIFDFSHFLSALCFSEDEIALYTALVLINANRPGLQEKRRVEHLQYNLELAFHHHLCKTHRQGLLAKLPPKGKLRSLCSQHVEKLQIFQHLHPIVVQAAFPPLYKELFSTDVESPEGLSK
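Compounds are pin-transferred onto Drosophila Schneider cells expressing a copper-inducible Gal4–ROR gamma transactivation domain fusion. After 1 hr, copper sulfate is added to 700 uM final; luciferase is read 20 hr later.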
ELG1 repair inh – inhibitors of ELG1-dependent DNA repair in HEK293T cells; Potency, µM (top dose mostly 46.1 µM), inactives show top-dose activity change, negative = inhibition, usual class: inhibitors; HEK293T ELG1-luciferase reporter, luminescence, 16 h; DNA damage induced by 5-fluorouridine; AID 504467; 330,000 tested, 2.3% active; further: potency means the concentration at half of the fitted maximal effect; nearly all actives have a fitted effect of over 55% in size
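Cells (2,000 per well) received 5-fluorouridine plus test compound or DMSO and were incubated 16 hr at 37 °C, 5% CO2. Luciferase activity was read by luminescence 30 min after ONE-Glo addition; signal suppression marked inhibition of damage-induced ELG1 function.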
IL-1B inflam inh – inflammasome signaling inhibition, IL-1 beta readout; THP-1 LPS/ATP IL-1B secretion, AlphaLISA, 16 h; hits give low values; activity change, % at 57.5 µM; 360,000 tested, 4.7% active; in the data active means activity change below about -50%; inconclusive means mostly about -30% to -49%
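Secreted IL-1B measured by AlphaLISA bead assay after 16 h compound exposure of THP-1 cells; compounds (final up to 57.5 uM) added 1 h before LPS (250 ng/mL) and ATP (1.25 mM) stimulation; lower signal means less secretion.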
Gal4-VP16 FLuc – counter-screen for ROR gamma inhibitors: Gal4-VP16 reporter; Drosophila S2 Gal4-VP16 UAS-luciferase, luminescence, 20 h; Potency, µM (titrated, usually from 53.6 µM), without a hit: top-dose activity, negative = inhibition, hits mostly inhibitors; 310,000 tested, 3.5% active;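 further: Gal4-VP16 expression switched on by copper sulfate through the metallothionein promoter; potency means the concentration at half of the fitted maximal effect; nearly all actives have a fitted effect of over 50% in size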
An asterisk follows results filed as active; u = inconclusive; x = no result shown; [ ] = another dose, or the depositor's remark. Unless noted, the call rests on the fitted dose curve; in most records, active means well fitted curve in the direction sought with a large enough effect; inconclusive means small, poorly fitted or top-dose-only effect, or another doubt; inactive means no such curve, though single readings can be large; an effect the other way counts as inactive or inconclusive. On the % scale 0 is the no-effect control and ±100 the full control effect.

SMILES | TDP1 cell noCPT | DT40 TDP1 CPT | RORgamma inh | ELG1 repair inh | IL-1B inflam inh | Gal4-VP16 FLuc
CCCCNC(=O)c1nn(-c2ccc(C)cc2)c(=O)n(C)c1=O | -19% | -13% | x | x | x | x
C=CCNC(=O)Nc1ccc2nc(C)sc2c1 | u | 16µM* | -2% | u | -27 | -14%
COc1ccccc1Oc1ccc(NC(=O)Cc2ccccc2)cc1 | -26% | -9% | x | x | -22 | x
CSCC[C@H](NC(=O)OC(C)(C)C)C(=O)N1CCC(C(=O)NCC(=O)Nc2ccc(C)cc2)CC1 | 0% | -7% | -4% | -3% | -14 | 10%
Cc1ccccc1/C=N/NC(=O)c1ccc(-n2cnnn2)cc1 | -1% | 0% | x | -9% | -14 | x
C=CCN1C(=O)C(Cc2ccc(OC)cc2)S/C1=N\N=C\c1cccs1 (stereo not drawn) | -11% | -26% | 2% | 17% | 3 | 10%
O=C(c1csnn1)N1CCC2(CC1)CCN(c1cccc(-c3ccccc3)c1)CC2 | u | u | 37% | x | x | -10%
Cc1ccc(S(=O)(=O)NNc2nc3ccccc3nc2C(F)(F)F)cc1 | 18µM* | u | 18µM* | 1% | -11 | u
Cc1ccc(S(=O)(=O)NCC(=O)OC(C)C(=O)NC2CCCCC2C)cc1C (stereo not drawn) | -5% | -16% | x | 10% | 8 | x
CCc1ccn2cc(-c3ccc4c(c3)OCO4)nc2c1 | u | 6% | 1.1µM* | u | -16 | 4.5µM*
CN(C)CCCN(Cc1cc2cc3c(cc2[nH]c1=O)OCO3)C(=S)Nc1ccccc1 | -4% | 0% | 1% | -17% | -62* | -1%
CCOC(=O)N1CCC(NC(=S)Nc2ccc3nc(N4CCN(CC)CC4)cc(C)c3c2)CC1 | u | u | -20% | 14% | -1 | -17%
COc1ccc(OC)c(-c2csc(NC(=O)Cc3ccc(F)cc3)n2)c1 | u | -1% | -5% | -20% | -69* | -14%
Cc1ccc(Cn2c(C(C)Nc3nc(-c4ccc(Cl)cc4)cs3)nc3cc(C(=O)NCCCO)ccc32)cc1 (stereo not drawn) | 8.2µM* | 10µM* | x | x | 30 | x
CCOC(=O)C1=C(O)/C(=C/c2cccc(OC)c2O)N=C1C | -17% | u | -29% | 6% | 30 | 3%[10 µM]
COc1cc(C(=O)Oc2ccc3c(OC)c4ccoc4nc3c2OC)cc(OC)c1OC | 5%[9.04 µM] | -9%[9.04 µM] | 0% | x | x | 3%
S=c1[nH]nc([C@@H]2C[C@H]2c2ccccc2)n1-c1ccccc1Cl | -7% | -1% | 1.4µM* | -4% | 0 | 10µM*
COc1cc(OC)cc(C(=O)Nc2ccc3nc(N4CCCCC4)cc(C)c3c2)c1 | 16µM* | 15µM* | x | x | x | x
Cc1ccc(CN2C(=O)C(F)(F)Oc3ccccc32)cc1 | 1% | 11% | x | x | 16 | x
O=C(NCCCN1CCN(c2cccc(Cl)c2)CC1)C1CCC(=O)N1Cc1ccccc1Cl (stereo not drawn) | u | 16µM* | 26% | -20% | -55* | -7%
N#C/C(=C\c1cccc([N+](=O)[O-])c1)c1ccccn1 | 15µM* | -24% | 38% | u | -88* | 9%
CCn1c(/C=C/N(C(C)=O)c2ccccc2)[n+](CC)c2ccc(Cl)cc21 | 15µM* | 16µM* | -14% | 0% | 13 | -17%
C=CCn1c(NCc2ccccc2OC)nc2ccccc21 | u | -26% | u | 13% | -13 | -9%
CCc1ccc(S(=O)(=O)/N=C2/C=C(Sc3ncn[nH]3)C(=O)c3ccccc32)cc1 | 0.73µM* | 0.65µM* | 13µM* | 21µM* | -99* | 6.3µM*
COc1cccc(Nc2ncc3nc(-c4cccs4)c(=O)n(-c4ccccc4)c3n2)c1 | u | -12% | -45% | x | x | u
SMILES | TDP1 cell noCPT | DT40 TDP1 CPT | RORgamma inh | ELG1 repair inh | IL-1B inflam inh | Gal4-VP16 FLuc
C=CCn1c(SC(C)C(N)=O)nc2sc(CC)cc2c1=O (stereo not drawn) | u | -2% | -3% | 6% | 56 | 0%
CC(C(=O)Nc1ccc(O)cc1)c1cccc(C(=O)c2ccccc2)c1 (stereo not drawn) | 21µM* | u | 32% | 16µM* | -51* | u
C[C@@H]1CN([C@@H](C)CO)S(=O)(=O)c2ccc(Br)cc2O[C@@H]1CN(C)Cc1cccnc1 | -12% | -4% | x | x | -2 | x
CCOc1ccc(CN2CCN(CC3CC3)CC2CCO)cc1 (stereo not drawn) | u | -5% | 5% | 0% | 8 | 0%
CN(c1ccccc1)S(=O)(=O)c1ccc(Cl)c(C(=O)Nc2ccncc2)c1 | 16µM* | 18µM* | x | u | 50 | x
Cc1ccc(CNC(=O)C2CCN(S(=O)(=O)Cc3ccccc3)CC2)cc1 | -7% | -5% | x | x | x | x
CCOc1ccc(NS(=O)(=O)c2cc(NC(=O)CCC(=O)c3cccs3)ccc2Cl)cc1 | u | 29µM* | u | u | -26 | -9%
CC(C)NC(=S)N/N=C/c1cccnc1 | u | u | u | 5% | -6 | -25%
COc1cc(SC)ccc1C(=O)NCCc1c[nH]c2ccccc12 | u | u | u | -5% | -65* | -7%
COc1ccc(OC)c(NC(=O)CCCN2C(=S)NC(C)(C)CC2C)c1 (stereo not drawn) | -30% | -9% | 11µM* | 0% | 2 | 18µM*
O=C1C(=Cc2cccc(Cl)c2)CCc2ccccc21 | 21µM* | u | x | x | -21 | x
Cc1cc(C)c(OCCOCCn2c(-c3ccc(Cl)cc3)nc3ccccc3c2=O)c(C)c1 | -12% | u | x | x | x | x
COc1ccc(N2CC(C(=O)Nc3nc4ccc(F)cc4s3)CC2=O)c(OC)c1 (stereo not drawn) | u | u | 10% | u | 7 | -4%
COCCCN1C(=O)C(CC(=O)NCc2cccc3ccccc23)CC(C(=O)N2CCCCCC2)=C1C (stereo not drawn) | 12% | -6% | x | x | x | x
CC(C)CCCN1C(Nc2ccccc2)=NC[C@@H]1C | -16% | u | -22% | 0% | 6 | 3%
